# Source: PubChem BioAssay (NCI)
# About 83,000 compounds went through this panel and 20% of them were active in at least one assay; those are over-represented in the sample as a whole.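 Activity criterion: percent growth below 10, measured after cells in 96-well plates were exposed to a single compound concentration for 48 hours.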 Active and inactive are the calls of the source.
# Test system: HL-60(TB) leukemia
# Test: NCI-60 one-dose screen, 48 h (100 = growth as untreated, 0 = no growth, -100 = all killed)
# Conditions: 10 µM unless noted
row,SMILES,growth
1,CN(C)CCOc1nc2c3cccnc3cc(-c3cccc(Cl)c3)c2c2ncccc12,-20.4% (active)
2,O=S(=O)(NCCCNc1nccc(-c2c(-c3ccc(F)cc3)nc3sccn23)n1)c1ccc(F)cc1,35.5% (inactive)
3,O=[N+]([O-])/C(=C\c1ccco1)c1ccccc1Cl,81.6% (inactive)
4,O=CN1N=C(c2cccc(Nc3ccncc3)c2)CC1c1ccc2c(c1)OCO2 (centres undefined),85.5% (inactive)
5,COc1ccc(C(=O)/C=C/c2ccccn2)c(O)c1,23.4% (inactive)
6,O=C1OCC2=C1C(c1cccc(Br)c1)c1cc3c(cc1N2CCO)OCCO3 (centres undefined),-23.7% (active)
7,COc1ccccc1N1CCN(CCCOc2ccc(OCCCN3CCN(c4ccccc4OC)CC3)c(C(=O)c3cc(OC)c(OC)c(OC)c3)c2)CC1,101% (inactive)
8,CN1CCN(Cc2ccc(NC(=O)c3cncc(C#Cc4cncc5[nH]ncc45)c3)cc2C(F)(F)F)CC1,-28.9% (active)
9,COc1cc(C(=O)c2cnc(-c3ccc4cc[nH]c4c3)[nH]2)cc(OC)c1OC,-1.01% (active)
10,ClC1=C(Br)C(Br)(Br)C(=C(Br)Br)C1(Br)Br,29.8% (inactive)
11,CCCCCCNC(=O)Oc1ccc(/C(=C(\C)c2ccc(Cl)cc2)c2ccc(OCCCN(C)C)cc2)cc1,62.9% (inactive)
12,C#CCO[C@H]1CC[C@H](OCC#C)[C@@H]2[C@H]1[C@H]1C[C@@H]3[C@@]4(C)CCC[C@@](C)(C(=O)OC)[C@@H]4CC[C@@]23C=C1C(C)C,78.1% (inactive)
13,COC(=O)c1cc2c(/C=C3/NC(=S)NC3=O)coc2n1C,100% (inactive)
14,CC(C)CNCC(=O)Nc1ccc(Cc2ccc(NC(=O)CNCC(C)C)cc2)cc1,38% (inactive)
15,CC1(C)NCCC[C@]2(C)[C@H]3CC[C@H]4[C@H]5[C@H](C(=O)/C=C/c6cccnc6)CCC[C@]5(CO)CC[C@@]4(C)[C@]3(C)CC[C@@H]12,23.9% (inactive)
16,COC(=O)C(Cc1ccccc1)n1cc(COc2nc(Cl)nc(Nc3ccc(Cl)cc3)n2)nn1 (centres undefined),72.2% (inactive)
17,OC(c1cccc(C(F)(F)F)c1)c1cnccc1NC1CCCCC1 (centres undefined),45.3% (inactive)
18,CCOC(=O)c1sc(NC(=O)CN2CCC(Cc3ccccc3)CC2)nc1C,92% (inactive)
19,COCCN1CCN(Cc2ccc(-c3n[nH]c4c3C(=O)c3c(NC(=O)NN5CCOCC5)cccc3-4)cc2)CC1,-36.9% (active)
20,CC1=CC2C(C(O)CC3(C)C2CC(C)C32OCOC23COCO3)C2(C)C/C(=C/O)C(=O)C=C12 (centres undefined),-12.3% (active)

row,SMILES,growth
1,Cc1[nH]n(-c2ccccc2)c(=O)c1C=NC(=S)C(N)=S,102% (inactive)
2,c1ccc2nc(N/N=C3\CCCCC3C3CCCCC3)ccc2c1 (centres undefined),-19.7% (active)
3,Clc1ccc2c(NCCNc3nc(N4CCCC4)nc4ccccc34)ccnc2c1,-70% (active)
4,N#C/C(=C\c1ccc(Cl)cc1)n1nnc2cc(F)c(F)cc21,-19.4% (active)
5,CCOc1ncc([N+](=O)[O-])c(OCC)n1,108% (inactive)
6,CCN(CC)CCOc1ccc(C(=O)/C=C\c2ccc(Cl)cc2Cl)cc1,-29.2% (active)
7,CN(C)c1ccc(/C=C/C(=O)c2ccc(Nc3nc(Nc4ccc(F)cc4)nc(Nc4ccc(Cl)cc4)n3)cc2)cc1,-70.5% (active)
8,CC1(C)C(=O)/C(=C\c2ccco2)C[C@]2(C)[C@H]3CC=C4[C@@H]5C[C@](C)(C(=O)O)CC[C@]5(C)CC[C@@]4(C)[C@]3(C)CC[C@@H]12,-21.1% [100 µM] (active)
9,Cc1[nH]c(/C=C2\C(=O)Nc3ccc(F)cc32)c(C)c1C(=O)NC[C@H](O)CN1CCOCC1,4.41% (active)
10,CN1CCN(Cc2ccc(NC(=O)c3ccc(C(C)(C)C)c(C#Cc4cnc5cccnn45)c3)cc2C(F)(F)F)CC1,-17.4% (active)
11,CCN(CC)CCOC(COc1cc(C)cc(C)c1)COc1cc(C)cc(C)c1,20.3% (inactive)
12,O=c1[nH]c2ccccc2n2cc3cccnc3c12,87.5% (inactive)
13,CCOP(=O)(NC(c1ccccc1)c1ccccc1)OCC,101% (inactive)
14,Cc1nc([C@H]2CC[C@H]3[C@@H]4CCC5=CC(=O)CC[C@]5(C)[C@H]4CC[C@]23C)cs1,4.93% (active)
15,Cc1ccc(Cl)cc1Nc1nc(C(F)(F)F)ccc1C(=O)N/N=C/c1cccnc1,3.36% (active)
16,Cc1cn(-c2nc3c(c(NCc4ccccc4)n2)COCC3)c2cccc(C(N)=O)c12,71.1% [0.5 µM] (inactive)
17,N#Cc1ccc(C(F)(F)F)nc1N1CCC(C(=O)Nc2ccc(Cl)cc2)CC1,70% (inactive)
18,O=C1Nc2ccc(F)cc2C12Nc1cc(Cl)ccc1S2 (centres undefined),65.5% (inactive)
19,Cc1cccc(C)c1NC(=O)Nc1ccccc1,104% (inactive)
